Source: PubChem BioAssay (Broad Institute)
C diff HTS: blocks growth of Clostridium difficile | 0.25% of 86,000 active | Clostridium difficile clinical isolate growth, OD600, 24 h; stronger effect = lower value | growth activity, negative = inhibition, % at 16 µg/mL (by protocol) | AID 1259249;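 active means mean growth activity at or below -80% and every replicate also at or below -80%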;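 further: 0% = DMSO wells and -100% = levofloxacin 16 µg/mL wells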
Pf Dd2 growth: inhibitors of Plasmodium falciparum Dd2 growth | P. falciparum Dd2 growth, SYBR Green, 72 h; stronger effect = lower value | AID 1159554 | activity change, % at 10 µM | 2.3% of 94,000 active; in the data active means activity change below about -80%
The depositor's hits bear a star; ! = repeats disagree. A selection: hits, their analogues and other compounds. The true share with any hit is near 2.4%.

How did N#C[C@@H]1[C@H](c2ccccc2-c2ccc(F)cc2)[C@H](CO)N1C(=O)NC1CCCC1 do in these assays?
C diff HTS: -6; Pf Dd2 growth: -92*

How did COc1cc(CN2CC3(CCN(C(=O)CN4CCOCC4)CC3)c3c(n(C)c4cc(OC)ccc34)[C@H]2CO)cc(OC)c1 do in these assays?
C diff HTS: -7; Pf Dd2 growth: -53

What do the screens show for `Cc1ccc(S(=O)(=O)N(C)C[C@@H]2OCCCC[C@H](C)Oc3ccc(NC(=O)NC4CCCCC4)cc3C(=O)N([C@@H](C)CO)C[C@H]2C)cc1`?
C diff HTS: 4; Pf Dd2 growth: -80

What do the screens show for `CC(C)CC#Cc1cnc2c(c1)C(=O)N([C@H](C)CO)C[C@H](C)[C@H](CN(C)C(=O)c1cnccn1)O2`?
C diff HTS: 0; Pf Dd2 growth: 13

How did Cc1ccccc1S(=O)(=O)N1C[C@@H](O)COC[C@@H]2O[C@H](CC(=O)N3CCOCC3)CC[C@H]21 do in these assays?
Pf Dd2 growth: 4

How did CO[C@H]1CN(C)C(=O)c2ccc(NC(=O)Nc3cc(Cl)cc(Cl)c3)cc2OC[C@H](C)NC[C@H]1C do in these assays?
C diff HTS: -96*; Pf Dd2 growth: -89*

How did COc1ccccc1-c1cn(CC[C@@H]2CC[C@H](NC(=O)C3CC3)[C@@H](CO)O2)nn1 do in these assays?
C diff HTS: 4; Pf Dd2 growth: 3

Results for C[C@@H]1CN([C@H](C)CO)C(=O)c2cccc(NS(=O)(=O)c3ccccc3)c2O[C@@H]1CN(C)Cc1ccc(-c2ccccc2)cc1 ?
Pf Dd2 growth: -4

What do the screens show for `C[C@@H]1CCCCO[C@@H](CN(C)C(=O)Nc2ccc(F)cc2)[C@@H](C)CN([C@@H](C)CO)C(=O)c2cc(NC(=O)C3CCCCC3)ccc2O1`?
C diff HTS: 8; Pf Dd2 growth: -86*

How did CCCN1[C@@H]2c3ccc(-c4ccccc4OC)c(=O)n3C[C@@H]2[C@@H](CO)[C@@H]1C(=O)N(C)C do in these assays?
C diff HTS: 3

What do the screens show for `COc1ccc(NC(=O)Nc2ccc3c(c2)C(=O)N([C@H](C)CO)C[C@@H](C)[C@@H](CN(C)C(=O)Nc2ccc4c(c2)OCO4)OCCCC[C@@H](C)O3)cc1`?
C diff HTS: 10; Pf Dd2 growth: -90*

Results for C[C@@H]1CN([C@@H](C)CO)C(=O)c2cc(NC(=O)C3CCCCC3)ccc2O[C@@H](C)CCCCO[C@@H]1CN(C)C(=O)Nc1ccc2c(c1)OCO2 ?
C diff HTS: 0; Pf Dd2 growth: -83*

What do the screens show for `CNC[C@@H]1OCCCC[C@@H](C)Oc2ccc(NC(=O)Cc3ccccc3)cc2C(=O)N([C@H](C)CO)C[C@H]1C`?
C diff HTS: -4; Pf Dd2 growth: 42

Results for COc1ccc(C#Cc2ccc3c(c2)O[C@@H](CN(C)C(=O)NC2CCCCC2)[C@H](C)CN([C@@H](C)CO)S3(=O)=O)cc1 ?
C diff HTS: -10; Pf Dd2 growth: -67

Results for COc1ccccc1NC(=O)N1CCCCN2[C@@H](CO)[C@H](c3ccc(C#CC4CCCC4)cc3)[C@@H]2C1 ?
C diff HTS: 56; Pf Dd2 growth: -83*

How did CCCC#Cc1cnc2c(c1)C(=O)N([C@@H](C)CO)C[C@@H](C)[C@H](CN(C)C(=O)Nc1cc(F)ccc1F)O2 do in these assays?
C diff HTS: -9; Pf Dd2 growth: -83*

Results for C[C@@H]1CN([C@@H](C)CO)C(=O)c2c(c3ccccc3n2C)-c2ccccc2CO[C@H]1CN(C)S(=O)(=O)c1ccccc1 ?
Pf Dd2 growth: -72

What do the screens show for `COc1ccc(NC(=O)N2CCCCN3[C@H](CO)[C@H](c4ccc(-c5ccccc5F)cc4)[C@@H]3C2)cc1`?
C diff HTS: -15; Pf Dd2 growth: -85*

Results for CN(C)Cc1cn(CC[C@@H]2CC[C@H](NS(=O)(=O)c3ccc(-c4ccccc4)cc3)[C@H](CO)O2)nn1 ?
Pf Dd2 growth: -25

Results for COc1ccc(S(=O)(=O)N(C)C[C@@H]2OCCCC[C@@H](C)Oc3ccc(NC(=O)C4CCCCC4)cc3C(=O)N([C@@H](C)CO)C[C@H]2C)cc1 ?
C diff HTS: 6; Pf Dd2 growth: -69

How did Cc1cc(C(=O)Nc2cccc3c2O[C@H](CN(C)Cc2ccc(C(=O)Nc4ccccc4N)cc2)[C@H](C)CN([C@@H](C)CO)C3=O)n(C)n1 do in these assays?
C diff HTS: 9; Pf Dd2 growth: -82*

How did COc1ccccc1-c1ccc2n(c1=O)C[C@H]1[C@H](CO)[C@@H](C(=O)N3CCCCC3)N(C)[C@@H]21 do in these assays?
C diff HTS: -2

What do the screens show for `COc1cccc(S(=O)(=O)N(C)C[C@@H]2Oc3cc(C#CCC(C)C)ccc3S(=O)(=O)N([C@H](C)CO)C[C@H]2C)c1`?
C diff HTS: 4; Pf Dd2 growth: inconclusive

How did Cc1noc(C)c1NC(=O)N(C)C[C@H]1Oc2c(NS(=O)(=O)c3cn(C)cn3)cccc2C(=O)N([C@@H](C)CO)C[C@@H]1C do in these assays?
C diff HTS: -3; Pf Dd2 growth: 3

Results for COc1ccc(NC(=O)Nc2ccc3c(c2)C(=O)N([C@@H](C)CO)C[C@H](C)[C@@H](CN(C)Cc2ccc(C(F)(F)F)cc2)OCCCC[C@@H](C)O3)cc1 ?
C diff HTS: 5; Pf Dd2 growth: -91*

What do the screens show for `COc1ccc2c3c(n(C)c2c1)[C@@H](CO)N(Cc1ccccc1F)CC31CN(CC2CC2)C1`?
C diff HTS: 7; Pf Dd2 growth: -8

How did C[C@@H]1CN([C@H](C)CO)S(=O)(=O)c2ccc(-c3ccccc3)cc2O[C@@H]1CN(C)C(=O)C1CCC1 do in these assays?
Pf Dd2 growth: 10

Results for C[C@H](CO)N1C[C@H](C)[C@@H](CN(C)S(=O)(=O)c2cn(C)cn2)Oc2ccc(NC(=O)CCC(F)(F)F)cc2C1=O ?
Pf Dd2 growth: 20

How did C[C@H]1CN([C@@H](C)CO)C(=O)c2cccc(NS(=O)(=O)c3ccc(Cl)cc3)c2O[C@H]1CN(C)Cc1ccc(C(=O)Nc2ccccc2N)cc1 do in these assays?
C diff HTS: 0; Pf Dd2 growth: -89*

Results for O=C(CCN1CCCCC1)NCC[C@@H]1CC[C@H](NC(=O)c2ccc(F)cc2)[C@@H](CO)O1 ?
Pf Dd2 growth: -14

How did CO[C@H]1CN(C)C(=O)c2cc(NC(=O)Nc3ccc(C(F)(F)F)cc3)ccc2OC[C@H](C)NC[C@H]1C do in these assays?
Pf Dd2 growth: -88*

How did CCS(=O)(=O)N1CC2(C1)[C@@H](c1ccccc1)[C@@H](CO)N2C(=O)C1CC1 do in these assays?
C diff HTS: -1; Pf Dd2 growth: 35

Results for CCCN(C)C[C@H]1Oc2cc(C#Cc3ccncc3)ccc2S(=O)(=O)N([C@@H](C)CO)C[C@H]1C ?
C diff HTS: 2; Pf Dd2 growth: -74

Results for C[C@H](CO)N1C[C@H](C)[C@H](CN(C)S(C)(=O)=O)Oc2c(NC(=O)CCCCCC(=O)Nc3ccccc3N)cccc2C1=O ?
C diff HTS: 15; Pf Dd2 growth: 28

Results for CCS(=O)(=O)N1CC2(C1)CN(S(=O)(=O)c1ccc(C)cc1)[C@H](CO)c1[nH]c3cc(OC)ccc3c12 ?
C diff HTS: -5; Pf Dd2 growth: -40

How did COc1ccc(NC(=O)Nc2ccc3c(c2)CC(=O)N([C@@H](C)CO)C[C@H](C)[C@@H](CN(C)Cc2ccc(C(=O)Nc4ccccc4N)cc2)O3)cc1 do in these assays?
C diff HTS: -2; Pf Dd2 growth: -88*
